Reference: PubChem BioAssay AID1851 (National Center for Advancing Translational Sciences (NCATS), 2009)
Several values for one entry are separate records, joined by “and”; a condition that tells them apart may be missing. Equal values may be shown once. About 2,600 (16%) of roughly 16,000 compounds were called active. Inconclusive results (about 20%) are left out. The call rests on the fitted dose curve; in most records, active means well fitted curve in the direction sought with a large enough effect; inconclusive means small, poorly fitted or top-dose-only effect, or effect the other way; inactive means no such curve, though single readings can be large or run the other way. The entries come from a sample that favours actives as a whole. Some compounds were tested as several samples or in several runs, with calls that do not always agree.

target: Cytochrome P450 2D6 (Homo sapiens) (UniProt P10635); assay: Cytochrome panel assay with activity outcomes; details: recombinant CYP, pro-luciferin dealkylation, luminescence, p450-cyp2d6; series mostly up to 57.1 µM; activity, negative = inhibition: at the top concentration
On the % scale 0 is the no-effect control and ±100 the full control effect.

Cytochrome P450 2D6 (Homo sapiens), sequence (P10635 whole entry, looked up): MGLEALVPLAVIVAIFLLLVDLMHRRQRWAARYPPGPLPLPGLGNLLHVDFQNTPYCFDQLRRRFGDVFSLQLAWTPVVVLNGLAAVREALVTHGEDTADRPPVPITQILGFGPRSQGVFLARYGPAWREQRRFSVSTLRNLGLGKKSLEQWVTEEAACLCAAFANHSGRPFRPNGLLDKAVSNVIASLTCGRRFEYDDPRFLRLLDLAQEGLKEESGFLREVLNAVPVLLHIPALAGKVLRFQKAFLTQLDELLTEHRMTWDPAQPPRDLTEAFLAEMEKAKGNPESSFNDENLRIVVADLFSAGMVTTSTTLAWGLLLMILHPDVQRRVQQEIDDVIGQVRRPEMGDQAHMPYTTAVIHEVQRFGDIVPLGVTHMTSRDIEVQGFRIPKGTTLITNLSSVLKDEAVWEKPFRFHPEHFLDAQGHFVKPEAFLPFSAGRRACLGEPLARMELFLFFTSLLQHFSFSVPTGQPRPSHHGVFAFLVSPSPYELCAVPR

| Structure (SMILES) | activity, negative = inhibition | AC50 |
| --- | --- | --- |
| COC(=O)c1cc2c(cn1)[nH]c1ccccc12 | -1.19% (inactive) | – |
| CC(C)COC(=O)OCN1C(=O)CN(CCN2CC(=O)N(COC(=O)OCC(C)C)C(=O)C2)CC1=O | 2.09% (inactive) | – |
| C[C@H](N)[C@@H](O)c1ccccc1 | -7.7% [at 25.6 µM] (inactive) | – |
| CC(C)[C@@]1(NC(=O)[C@@H]2C[C@H]3c4cccc5[nH]cc(c45)C[C@@H]3N(C)C2)O[C@]2(O)[C@H]3CCCN3C(=O)[C@H](Cc3ccccc3)N2C1=O | -17.6% [at 25.6 µM] (inactive) | – |
| c1ccc(CN2CCN(Cc3ccc4c(c3)OCCO4)CC2)cc1 | – | 12.6 µM (active) |
| Nc1nc(N)c2nc(CNc3ccc(C(=O)N[C@H](CCC(=O)O)C(=O)O)cc3)cnc2n1 | -1.59% (inactive) | – |
| O=P(Nc1c(Cl)cccc1Cl)(c1ccccc1)c1nc2c(s1)CCCC2 (stereo unspecified) | -6.06% (inactive) | – |
| N[C@H](C(=O)O)c1cc(=O)[nH]o1 | 12.8% (inactive) | – |
| NC(N)=Nc1ccc2[nH]c3c(c2c1)C[C@]1(O)[C@@H]2Cc4ccc(O)c5c4[C@]1(CCN2CC1CC1)[C@H]3O5 | 2.41% (inactive) | – |
| CN1CCc2cc3c(cc2[C@@H]1O)OCO3 | – | 7.94 µM (active) |
| CCOP(=O)(OCC)C(NC(=O)C(Cl)Cl)C(Cl)(Cl)Cl (stereo unspecified) | -4.39% (inactive) | – |
| Cc1cc[c]([Sb]2[O][C@H]([C@H](O)[C@H](O)C(=O)O)[C@@H](CO)[O]2)cc1 | 10.9% [at 11.4 µM] (inactive) | – |
| Cc1nc(-c2ccc(-c3ccc(C(=O)N4CCc5cc6c(cc54)C4(CCN(C)CC4)CO6)cc3)c(C)c2)no1 | – | 31.6 µM (active) |
| CCCN1CCC[C@H](c2cccc(C#N)c2)C1 | – | 31.6 µM (active) |
| C[N+]1(C)C2CC[C@H]1CC(OC(=O)[C@@H](CO)c1ccccc1)C2 (stereo partly specified) | 12% [at 11.4 µM] (inactive) | – |
| CC[C@]1(C2=NCCN2)Cc2ccccc2O1 | – | 12.6 µM (active) |
| CC(C)[C@@]1(NC(=O)[C@@H]2C[C@H]3c4cccc5[nH]cc(c45)C[C@@H]3N(C)C2)O[C@@]2(O)[C@H]3CCCN3C(=O)[C@H](Cc3ccccc3)N2C1=O | -17.1% (inactive) | – |
| O=C(Nc1ccc(C(F)(F)F)cc1)c1cccn(Cc2ccc3c(c2)OC(F)(F)O3)c1=O | -11.5% (inactive) | – |
| NCCc1ccc(O)cc1 | -10.7% (inactive) | – |
| Fc1ccc(C(OCCN2CCN(C/C=C\c3ccccc3)CC2)c2ccc(F)cc2)cc1 | – | 7.94 µM (active) |
| CCC(=O)O[C@H]1CC[C@H]2[C@@H]3CCC4=CC(=O)CC[C@]4(C)[C@H]3CC[C@]12C | -8.4% [at 25.6 µM] (inactive) | – |
| CN(C)[C@@H]1C(=O)C(C(N)=O)=C(O)[C@]2(O)C(=O)C3=C(O)c4c(O)cccc4[C@@](C)(O)[C@H]3[C@H](O)[C@@H]12 | 0.652% [at 25.6 µM] (inactive) | – |
| CN1CCN(c2ccc([N+](=O)[O-])c(N/N=C3\CN4CCC3CC4)c2)CC1 | 37.9% (inactive) | – |
| CCc1ccccc1NC(=O)NC1CC2CCC(C1)N2Cc1cccs1 (stereo unspecified) | – | 6.31 µM (active) |
| O=C(Oc1ccccc1)N1CCC2(CCCN(C(c3ccccc3)c3ccccc3)C2)CC1 | -0.788% (inactive) | – |
| NS(=O)(=O)C[C-]1C=C[CH]([Sb-]([Cl])([Cl])([Cl])([Cl])[Cl])C=C1.c1ccncc1 (stereo unspecified) | 7.69% [at 11.4 µM] (inactive) | – |

| Structure (SMILES) | activity, negative = inhibition | AC50 |
| --- | --- | --- |
| C[C@@]12CC[C@@H]3c4ccc(O)cc4C[C@H](CCCCCCCCCS(=O)CCCC(F)(F)C(F)(F)F)[C@H]3[C@@H]1CC[C@@H]2O (stereo partly specified) | -5.58% (inactive) | – |
| O=c1[nH]c(=O)n(CCc2ccc(F)cc2)c(O)c1C=NCCCN1CCOCC1 | -11.6% (inactive) | – |
| N[C@H](CP(=O)(O)O)C(=O)O | -6.71% (inactive) | – |
| CC(C)CN1CC[C@@]2(CCCN(C(=O)Oc3ccccc3)C2)C1 | – | 6.31 µM (active) |
| CCCN(CCC)CCc1cccc2c1CC(=O)N2 | – | 3.16 µM (active) |
| O=C(Oc1ccccc1)N1CCC2(CCN(Cc3ccncc3)CC2)CC1 | -7.62% (inactive) | – |
| CCOC(=O)[C@@H]1[C@@H]2c3ccccc3-c3ccccc3[C@H]2C[C@H]1O | -5.13% [at 11.4 µM] (inactive) | – |
| c1cc(N2CCCC3(CCNCC3)C2)ccn1 | – | 10 µM (active) |
| O=[N+]([O-])c1ccc(N2CCNCC2)cc1NCC1CCCO1 (stereo unspecified) | -5.92% (inactive) | – |
| C[C@@H]1[C@H]2C=C[C@@H]1[C@@H](c1c3ccc(=O)c(O)c-3oc3c(O)c(O)ccc13)[C@@H]2C(=O)O | 2.68% [at 11.4 µM] (inactive) | – |
| Oc1ccc2c3c1O[C@H]1c4[nH]c5ccccc5c4C[C@]4(O)[C@H](C2)N(CC2CC2)CC[C@@]314 | – | 2.51 µM (active) and 631 nM (active) |
| N#CCCN | 1.7% (inactive) | – |
| N[C@@H](Cc1ccccc1)P(=O)(O)O | -3.26% [at 11.4 µM] (inactive) | – |
| Oc1ccc2c3c1O[C@H]1c4[nH]c5c(c4C[C@@]4(O)[C@@H](C2)N(CC2CC2)CC[C@]314)C[C@]1(O)[C@H]2Cc3ccc(O)c4c3[C@@]1(CCN2CC1CC1)[C@@H]5O4 | -4.33% (inactive) | – |
| COc1ccc(NC(=O)N2CCCC3(CCN(C(=O)Oc4ccccc4)CC3)C2)cc1 | -1.09% (inactive) | – |
| Cc1nnc2ccc(-c3cccc(C(F)(F)F)c3)nn12 | -2.28% (inactive) | – |
| C#CCN(C)[C@H](C)Cc1ccccc1 | – | inactive |
| CCCN(CCC)[C@@H]1CCc2ccc(O)cc2C1 | – | 794 nM (active) and inactive |
| O=C1Nc2ccc(I)cc2/C1=C/c1cc(Br)c(O)c(Br)c1 | 5.11% (inactive) | – |
| COc1cc2c3cc1Oc1cc(ccc1O)C[C@@H]1c4c(cc(OC)c(O)c4Oc4cccc(c4)C[C@H]3N(C)CC2)CC[N+]1(C)C | 2.51% [at 25.6 µM] (inactive) | – |
| CC1(C)[C@@H]2CC[C@]1(C)CN(CCC[N+](C)(C)C)C2 | 2.02% [at 11.4 µM] (inactive) | – |
| CCCN(CCC)C1Cc2cc(OC)c(OC)cc2C1 | – | 25.1 µM (active) and inactive |
| CC(C)(C)C(=O)CP(=O)(O)O | -2.59% [at 11.4 µM] (inactive) | – |
| CC[C@@]1(c2ccc(N)cc2)CCC(=O)NC1=O | – | inactive |
| C/C=C1\C[C@H](C)[C@@](O)(CO)C(=O)OCC2=CCN3CC[C@@H](OC1=O)[C@@H]23 | 8.82% [at 25.6 µM] (inactive) | – |
